# Values joined by “and” are separate entries in the source; they are usually repeats but may differ in a detail not shown here. Identical values can stand only once. Active and inactive are the calls of the source. Unless noted, no stated cut-off is given here; in the data, active means inhibition above about 80%; inactive means the rest.
# Tests used:
# [1] = viability loss with induced miR-34 in A549 – imaging, A549 dox-inducible miR-34, nuclei and caspase counts, primary screen (AID 1347080;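 active means compounds whose cell count with miR-34 switched on is under 0.7 times the count with it off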); conditions: A549 miR-34 inducible, Hoechst nuclei count, 48 h
# [2] = MELAS cybrid and Rieske KO viability enhancers – cell-based, MELAS cybrids, Rieske KO mouse fibroblasts, CellTiter-Glo, primary screen (AID 1508586;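 active means mean z-score across replicates of 1.96 or higher in either the MELAS or the Rieske mutant cell line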;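 further: z relative to plate mean and SD of compound and empty wells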); conditions: low glucose
# [3] = growth inhibition, single agent or in combination, cell-based, chromothripsis tumors, cisplatin or BGB combos (AID 1671449); conditions: LFS_MB_P medulloblastoma cells;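 further: cells exposed for 96 hours; 0% = vehicle DMSO and 100% = killing by high DMSO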
# [4] = growth inhibition, single agent and combos, cell-based, chromothripsis tumors, cisplatin or BGB combos (AID 1671450); conditions: HDN33 neuroblastoma cells, stronger effect = higher value;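 further: cells exposed to compound for four days; 0% = vehicle DMSO and 100% = cell killing by high DMSO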
# [5] = growth inhibition, single agents and combos, ICB984, cell-based, cisplatin or BGB combos, synergistic combos for chromothripsis tumors (AID 1671451; call rule not given here;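 further: cells exposed for 96 hours before readout; 0% = vehicle DMSO and 100% = killing by high DMSO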); conditions: ICB984 medulloblastoma cells, drug combinations, stronger effect = higher value
# [6] = growth inhibition, single agents and combos, LFS_MB_1R, cell-based, cisplatin or BGB combos, synergistic combos for chromothripsis tumors (AID 1671452); conditions: LFS_MB_1R medulloblastoma cells, stronger effect = higher value;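 further: cells exposed for 96 hours before readout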
# [7] = growth inhibition, single agents and combos, HTB85, cell-based, BGB or cisplatin IC20 combos, synergistic combos for chromothripsis tumors (AID 1671453); conditions: HTB85 osteosarcoma cells, drug combinations, stronger effect = higher value;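 further: cells exposed for 96 hours before readout; 0% = vehicle DMSO and 100% = high DMSO killing control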
# [8] = growth inhibition, single agents and combos, CRL2098, cell-based, BGB or cisplatin IC20 combos, synergistic combos for chromothripsis tumors (AID 1671454); conditions: CRL2098 osteosarcoma cells, drug combinations, stronger effect = higher value;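 further: cells exposed for 96 h before readout; 0% = vehicle DMSO and 100% = killing by high DMSO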
# [9] = growth inhibition, single agents and combos, HD-MB03, cell-based, BGB or cisplatin IC20 combos, synergistic combos for chromothripsis tumors (AID 1671455; in the data active means inhibition above about 83%;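 further: 0% = vehicle DMSO and 100% = high DMSO as cytotoxic control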); conditions: HD-MB03 medulloblastoma cells, stronger effect = higher value
# [10] = growth inhibition, single agents and combos, UWB1.289, cell-based, BGB or cisplatin combos, synergistic combos for chromothripsis tumors (AID 1671456); conditions: UWB1.289 ovarian carcinoma cells, stronger effect = higher value;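 further: cells exposed to compound for four days; 0% = vehicle DMSO and 100% = killing by high DMSO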
# [11] = growth inhibition, single agents and combos, LFS_MB_2R, cell-based, cisplatin combos, synergistic combos for chromothripsis tumors (AID 1671457); conditions: LFS_MB_2R medulloblastoma cells, stronger effect = higher value;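 further: cells exposed to compound for four days before readout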
# [12] = growth inhibition, MDA-MB-436, cell-based, BGB or cisplatin combos, synergistic combos for chromothripsis tumors (AID 1671458; call rule not given here;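 further: cells exposed for 96 hours; 0% = vehicle DMSO and 100% = killing by high DMSO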); conditions: MDA-MB-436 breast carcinoma growth inhibition, drug combinations, stronger effect = higher value
# [13] = UWB1.289_BRCA1 ovarian cancer growth, cell-based, BGB or cisplatin combinations (AID 1671459); conditions: UWB1.289 BRCA1 ovarian carcinoma, drug combinations, stronger effect = higher value
# [14] = drug combination toxicity in non-malignant astrocytes – cell-based, BGB or cisplatin IC20 combos, cytotoxicity control for chromothriptic childhood tumor combination screen (AID 1671460); conditions: Human astrocytes, viability inhibition, drug combinations, at 0.5 µM, stronger effect = higher value;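 further: cells exposed to compounds for 96 hours before viability readout; 0% = vehicle and 100% = killing control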
# [15] = BT084 cell growth, single and combined drugs, ICGC_MB145, cisplatin and BGB IC40 combos (AID 1671461); conditions: BT084 medulloblastoma cells, drug combinations, stronger effect = higher value;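 further: cells exposed to drugs for 96 hours; 0% = vehicle DMSO and 100% = high DMSO full killing control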
# [16] = RCMB18 cell growth, single agent and combined, cisplatin and BGB IC40 combos (AID 1671462); conditions: RCMB18 medulloblastoma cells, stronger effect = higher value;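 further: cells exposed to compound for four days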
# [17] = CRL1545 cell growth, single agent and combined, cisplatin and BGB IC20 combos (AID 1671464); conditions: CRL1545 osteosarcoma cells, stronger effect = higher value;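 further: cells exposed to compound for 96 hours before readout; 0% = vehicle DMSO and 100% = high DMSO killing control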
# [18] = measured here: combination with BGB IC40, at 0.05 µM
# [19] = measured here: with BGB IC20 combination, at 0.5 µM
# [20] = measured here: with cisplatin IC20 combination, at 0.5 µM
# [21] = measured here: combination with cisplatin, at 0.5 µM
# [22] = measured here: combination with cisplatin, at 5 µM
smiles,measurement,setting,value
CN(C)CC(=O)Nc1ccc2[nH]c(=O)c3ccccc3c2c1,fold change,"[1]; stronger effect = lower value, cell number ratio, induced over uninduced",0.941 (inactive) and 0.916 (inactive)
same,fold change,[1]; measured here: relative caspase fold change +Dox/-Dox,0.694 and 0.571
same,cell count,"[1]; measured here: total cells with miR-34 induction, stronger effect = lower value",5000 and 7760
same,cell count,[1]; measured here: total cells without miR-34 induction,5310 and 8470
same,z-score,"[2]; MELAS cybrid survival, CellTiter-Glo 48 h, stronger effect = higher value",-0.15 (inactive) and -0.352 (inactive)
same,z-score,"[2]; Rieske KO mouse fibroblast survival, CellTiter-Glo 72 h",-0.197 and 0.819
same,inhibition,"[3]; at 0.5 µM, stronger effect = higher value",-18.5% (inactive) and -17% (inactive) and -7.46% (inactive)
same,inhibition,"[3]; measured here: combination with BGB IC20, at 0.005 µM",12.4% and -8.96% and -31.5%
same,inhibition,"[3]; measured here: combination with BGB IC40, at 0.005 µM",-19.5% and -21.6% and -39.4%
same,inhibition,[3]; [18],-14.8% and -27.5% and -40.5%
same,inhibition,"[3]; measured here: combination with cisplatin, at 0.5 µM, stronger effect = higher value",-45.3% and -39.5% and -30.4%
same,inhibition,"[3]; measured here: combination with cisplatin, at 5 µM, stronger effect = higher value",4.17% and -17.8% and -4.6%
same,inhibition,"[4]; BGB combo, at 5 µM",7.32% and -6.67% and -9.33%
same,inhibition,[4]; at 0.5 µM,6.02% (inactive) and -1.05% (inactive) and -19% (inactive)
same,inhibition,"[4]; cisplatin combo, at 5 µM",17.1% and 1.58% and -10.8%
same,inhibition,[4]; [19],-3% and -3.63% and -21.1%
same,inhibition,[4]; [20],16.9% and 5.73% and -18.5%
same,inhibition,"[4]; single agent, at 5 µM",15.5% and 10.2% and 30.1%
same,inhibition,"[5]; BGB IC20 combo, at 0.005 µM",-13.3% and -2.95% and -7.79%
same,inhibition,"[5]; BGB IC40 combo, at 0.005 µM",-17% and -47.2% and -17.2%
same,inhibition,"[5]; BGB IC40 combo, at 0.05 µM",-0.058% and 4.16% and -0.711%
same,inhibition,[5]; at 0.5 µM,-28.4% (inactive) and -20.4% (inactive) and -5.86% (inactive)
same,inhibition,"[5]; cisplatin combo, at 0.05 µM",-2.85% and 1.48% and -4.33%
same,inhibition,"[5]; cisplatin combo, at 0.5 µM",-27.2% and -5.09% and 16.6%
same,inhibition,"[5]; cisplatin combo, at 5 µM",-20% and -21% and -0.405%
same,inhibition,"[5]; measured here: 5 uM single agent, at 5 µM",-18.7% and -14.3% and -10.6%
same,inhibition,[6]; at 0.5 µM,-13.8% (inactive) and -13.5% (inactive) and -14% (inactive)
same,inhibition,[6]; [18],-3.83% and -23.1% and -25.7%
same,inhibition,[6]; [21],0.486% and -10.2% and -9.3%
same,inhibition,[6]; [22],-18.1% and 3.23% and -15.4%
same,inhibition,[7]; at 0.5 µM,-2.64% (inactive) and 6.11% (inactive) and -9.79% (inactive)
same,inhibition,"[7]; measured here: with BGB IC20, at 0.5 µM",-8.36% and -5.68% and -25.9%
same,inhibition,"[7]; measured here: with BGB IC20, at 5 µM",-24.1% and 8.44% and -2.25%
same,inhibition,"[7]; measured here: with cisplatin IC20, at 0.5 µM",-8.52% and 5.14% and 3.46%
same,inhibition,"[7]; measured here: with cisplatin IC20, at 5 µM",-29.8% and -39.5% and -46.8%
same,inhibition,"[7]; single agent, at 5 µM",1.63% and -7.42% and 3.8%
same,inhibition,[8]; at 0.5 µM,-36.8% (inactive) and -23.4% (inactive) and -51.4% (inactive)
same,inhibition,"[8]; measured here: combination with BGB at IC20, at 0.5 µM",-71.3% and -23.5% and -26.5%
same,inhibition,"[8]; measured here: combination with cisplatin at IC20, at 0.5 µM",-19% and -5.62% and -82%
same,inhibition,[9]; at 0.5 µM,-0.31% (inactive) and -9.88% (inactive) and -18.4% (inactive)
same,inhibition,"[9]; measured here: combo with BGB at IC20, at 0.5 µM",0.82% and -0.47% and -22%
same,inhibition,"[9]; measured here: combo with cisplatin at IC20, at 0.5 µM",-8.4% and -20.4% and -29.9%
same,inhibition,[10]; at 0.5 µM,3.12% (inactive) and 0.71% (inactive) and -1.11% (inactive)
same,inhibition,"[10]; measured here: inhibition with BGB combination, at 0.05 µM",-1.46% and -11.5% and -12.3%
same,inhibition,"[10]; measured here: inhibition with cisplatin combination, at 0.05 µM",-5.87% and -5.94% and -12.4%
same,inhibition,[11]; at 0.5 µM,-1.17% (inactive) and -17.8% (inactive) and -26.4% (inactive)
same,inhibition,[11]; [21],-1.41% and -14.7% and -24.5%
same,inhibition,[11]; [22],-64% and -69.6% and -24.6%
same,inhibition,[12]; at 0.5 µM,-4.41% (inactive) and -15.5% (inactive) and -5.43% (inactive)
same,inhibition,"[12]; measured here: BGB combination, at 0.5 µM",-3.67% and -13.7% and -14%
same,inhibition,"[12]; measured here: BGB combination, at 5 µM",-15.9% and -32.7% and -34.6%
same,inhibition,"[12]; measured here: cisplatin combination, at 0.5 µM",-8.29% and -33% and -6.83%
same,inhibition,"[12]; measured here: cisplatin combination, at 5 µM",-17.2% and -39.2% and -6.55%
same,inhibition,"[13]; BGB combination, concentration series, at 5 µM",-7.67% and -9.61% and 17%
same,inhibition,[13]; at 0.5 µM,1.59% (inactive) and -0.05% (inactive) and -1.7% (inactive)
same,inhibition,"[13]; cisplatin combination, concentration series, at 5 µM",16.4% and 6.78% and -0.772%
same,inhibition,[14],0.7% (inactive) and -7.07% (inactive) and 10.3% (inactive)
same,inhibition,[14]; measured here: combo with BGB IC20,-4.06% and -11% and -10.6%
same,inhibition,[14]; measured here: combo with cisplatin IC20,6.3% and -10.6% and 20.9%
same,inhibition,[15]; at 0.5 µM,-5% (inactive) and -17.7% (inactive) and -25% (inactive)
same,inhibition,"[15]; cisplatin combination, at 0.5 µM",-11% and 0.828% and -68.7%
same,inhibition,"[15]; cisplatin combination, at 5 µM",-4.17% and -13.1% and -46%
same,inhibition,"[15]; measured here: BGB IC40 combination 0.05 uM, at 0.05 µM",25% and 2.93% and -19.8%
same,inhibition,"[15]; single agent, at 5 µM",-11.5% and -8.61% and -15%
same,inhibition,[16]; at 0.5 µM,-10.8% (inactive) and -26% (inactive) and -30.1% (inactive)
same,inhibition,"[16]; cisplatin combo, at 5 µM",-47.6% and -22.2% and -34.1%
same,inhibition,"[16]; measured here: BGB IC40 combination, at 0.05 µM",1.7% and -24.6% and -7.83%
same,inhibition,[16]; [21],-0.146% and -31.4% and -63.1%
same,inhibition,"[16]; single agent, at 5 µM",-17.1% and -32.1% and -45.8%
same,inhibition,[17]; at 0.5 µM,-19.1% (inactive) and 4.9% (inactive) and -4.49% (inactive)
same,inhibition,[17]; [19],-45.9% and 5.19% and -19.6%
same,inhibition,[17]; [20],-8.03% and 2.6% and 1.49%
same,inhibition,"[17]; single agent, at 0.05 µM",18.8% and -30.7% and 29.1%
same,inhibition,"[17]; single agent, at 5 µM",-20.3% and -21.7% and -53.8%

# Reference: PubChem BioAssay
